The whole screen tested about 39,000 compounds, of which about 500 (1.3%) were called active. Many of the other results were omitted from the sample, so actives are more common in it than they were.

The source of these data is the antibiotic and cytotoxicity screens of Wong et al. (2023).

The subject of the experiment is S. aureus RN4220. Briefly: growth inhibition call (relative growth <= 0.2). To be noted: 50 µM.
On to `C(=N\n1cnnc1)/c1ccco1`, for which the growth inhibition call is “inactive”.
In the case of `CC(C)NC(=O)N[C@@H]1CC[C@H](CCN)O[C@@H]1CO`, the growth inhibition call is “inactive”.
The result for `CN[C@@H]1[C@@H](C)O[C@@H](O[C@H]2[C@H](C)O[C@@H](O[C@@H]3/C(C)=C/C[C@@H]4C[C@@H](C[C@]5(C=C[C@H](C)[C@@H](C(C)C)O5)O4)OC(=O)[C@@H]4C=C(C)[C@@H](O)[C@H]5OC/C(=C\C=C\[C@@H]3C)[C@]54O)C[C@@H]2OC)C[C@H]1OC` reads “active”; that for `CN[C@@H](C)C(=O)N[C@H]1CN(C(=O)CC(C)C)CC[C@H]2CC[C@@H](C(=O)NC(c3ccccc3)c3ccccc3)N2C1=O`, “inactive”; that for `OC1OC(c2ccc(Cl)c(Cc3ccc(OC4CCOC4)cc3)c2)C(O)C(O)C1O` (stereo not given), “inactive”.
As for `C[C@@H]1CN([C@@H](C)CO)C(=O)c2cccc(NC(=O)c3cnccn3)c2O[C@H]1CN(C)S(C)(=O)=O`, the entry is “inactive”; as for `COc1ccc(NC(=O)N(C)C[C@H]2OCCCC[C@H](C)Oc3ccc(NC(=O)c4ccncc4)cc3C(=O)N([C@@H](C)CO)C[C@@H]2C)cc1`, “inactive”.
In the case of `Cc1cc(C)n([C@@H](CC(=O)O)C(=O)O)n1`, the growth inhibition call is “inactive”.
Consider `CC(C)NC(=O)N(C)C[C@H]1Oc2ccc(NC(=O)CCC(F)(F)F)cc2C(=O)N([C@H](C)CO)C[C@@H]1C`, for which the growth inhibition call was “inactive”.
As to `CCCCC(=O)c1ccc(O)cc1`, the growth inhibition call was “inactive”.
As for `C[C@@H]1CCCCO[C@@H](CN(C)C(=O)Nc2ccc3c(c2)OCO3)[C@H](C)CN([C@@H](C)CO)C(=O)c2cc(NC(=O)Nc3ccccc3)ccc2O1`, the entry is “inactive”.
The result for `COc1ccc(NC(=O)N(C)C[C@H]2Oc3c(NC(=O)c4ccc(-c5nccs5)cc4)cccc3C(=O)N([C@@H](C)CO)C[C@H]2C)cc1` reads “inactive”; that for `CCOC(=O)CCC(=O)O[C@H]1[C@H](O[C@@H]2[C@@H](C)[C@H](O[C@H]3C[C@@](C)(OC)[C@@H](O)[C@H](C)O3)[C@@H](C)C(=O)O[C@H](CC)[C@@](C)(O)[C@H](O)[C@@H](C)C(=O)[C@H](C)C[C@@]2(C)O)O[C@H](C)C[C@@H]1N(C)C`, “active”.
As for `CC(=CC(=O)OCCCCCCCCC(=O)O)CC1OCC(CC2OC2C(C)C(C)O)C(O)C1O` (stereo not given), the entry is “active”; as for `CC(=O)O[C@H]1C[C@@]2(C)[C@@H](C[C@@H](O)[C@@H]3[C@@]4(C)CC[C@@H](O)[C@@H](C)[C@@H]4CC[C@@]32C)/C1=C(/CCC=C(C)C)C(=O)O`, “active”.
As to `CCc1oc2ccccc2c1C(=O)c1cc(Br)c(O)c(Br)c1`, the growth inhibition call was “active”.
For `C[C@@H]1CN([C@H](C)CO)C(=O)c2cc(NC(=O)CCCN(C)C)ccc2O[C@H]1CN(C)S(=O)(=O)c1cccs1`, the growth inhibition call is “inactive”.
As for `Clc1ccc(CSC(Cn2ccnc2)c2ccc(Cl)cc2Cl)cc1.O=[N+]([O-])O` (stereo not given), the entry is “inactive”; as for `O=C(O)c1ccc2ccccc2c1`, “inactive”.
The result for `C[N+](C)(CCOc1ccccc1)Cc1ccccc1.O=C([O-])c1cc2ccccc2cc1O` reads “inactive”; that for `COc1cc(CN2CCC(C(=O)N[C@@H](c3ccc(F)cc3)c3ccc4ccccc4n3)CC2)cc(OC)c1`, “inactive”.
Take `Cc1noc(C)c1CO`: the growth inhibition call was “inactive”.
As for `C[C@H]1CCCCO[C@H](CN(C)C(=O)Nc2ccccc2)[C@@H](C)CN([C@@H](C)CO)C(=O)c2cc(NC(=O)Cc3ccccc3)ccc2O1`, the entry is “inactive”.
As for `CN1CCC(=C2c3ccccc3Sc3ccccc32)CC1.O=C(O)C=CC(=O)O`, the entry is “inactive”; as for `C[C@@H]1CN([C@H](C)CO)C(=O)CCCn2nncc2CO[C@@H]1CN(C)C(=O)Nc1ccc(C(F)(F)F)cc1`, “inactive”.
For `C[C@@H]1CCCCO[C@@H](CN(C)C(=O)C2CCCCC2)[C@@H](C)CN([C@H](C)CO)C(=O)c2cc(NC(=O)Nc3ccc(C(F)(F)F)cc3)ccc2O1`, the growth inhibition call was “inactive”.
The result for `COc1ccccc1[C@@H](NC(=O)C1CCN(CCOc2ccc(Cl)cc2Cl)CC1)c1ccccn1` reads “inactive”.
As for `C[C@@H]1CN([C@H](C)CN(C)C)C(=O)c2cc(NC(=O)Cc3cn(C)c4ccccc34)ccc2O[C@H]1CN(C)S(=O)(=O)c1ccc(Cl)cc1`, the entry is “inactive”.
The result for `CN(C)C1C(O)=C(C(N)=O)C(=O)C2(O)C(O)=C3C(=O)c4c(O)ccc(Cl)c4C(O)C3CC12.Cl` (stereo not given) reads “inactive”.
As to `C[C@H]1COc2c(C3(N)CC3)c(F)cc3c(=O)c(C(=O)O)cn1c23`, the growth inhibition call is “active”.
The result for `COc1ccc(C[C@H](N)C(=O)N[C@H]2[C@@H](O)[C@H](n3cnc4c(N(C)C)ncnc43)O[C@@H]2CO)cc1` reads “active”; that for `C[C@@H]1CCCCO[C@H](CN(C)C)[C@H](C)CN([C@@H](C)CO)C(=O)c2cc(NC(=O)CCCN(C)C)ccc2O1`, “inactive”; that for `C[C@H](CO)N1C[C@H](C)[C@H](CN(C)Cc2ccc(C(=O)Nc3ccccc3N)cc2)Oc2ccc(NC(=O)Nc3ccc(C(F)(F)F)cc3)cc2CC1=O`, “inactive”.
As for `C[C@H](CO)N1C[C@H](C)[C@@H](CN(C)Cc2ccc3c(c2)OCO3)Oc2c(NC(=O)c3ccncc3)cccc2C1=O`, the entry is “inactive”; as for `C[C@H](CO)N1C[C@H](C)[C@H](CN(C)C)Oc2ccc(NS(C)(=O)=O)cc2CC1=O`, “inactive”; as for `COc1cccc2c1C(=O)c1c(O)c3c(c(O)c1C2=O)C[C@](O)(C(C)=O)C[C@H]3O[C@H]1C[C@@H](N)[C@@H](O)[C@@H](C)O1`, “active”.
As for `O=C(C[C@H]1CC[C@H]2[C@@H](COC[C@H](O)CN2C(=O)Nc2cccc(F)c2)O1)NCCCN1CCOCC1`, the entry is “inactive”; as for `CC(C)(O)CC(=O)NCCn1ccc2ncnc(Nc3ccc(Oc4cccc(C(F)(F)F)c4)c(Cl)c3)c21`, “active”.
Turning to `Cn1cnc(S(=O)(=O)N2C[C@@H](O)COC[C@H]3O[C@@H](CC(=O)NCc4ccc(F)cc4)CC[C@@H]32)c1`, the growth inhibition call was “inactive”.
As for `CCC[C@@H]1C[C@@H](C(=O)N[C@H]([C@H]2O[C@H](SC)[C@H](O)[C@@H](O)[C@H]2O)[C@@H](C)Cl)N(C)C1`, the growth inhibition call is “active”.
As for `CC(C)(C)CC(C)(C)c1ccc(OCCOCC[N+](C)(C)Cc2ccccc2)cc1.[Cl-]`, the entry is “active”.
For `CC[C@H]1OC(=O)[C@H](C)[C@@H](O[C@H]2C[C@@](C)(OC)[C@@H](O)[C@H](C)O2)[C@H](C)[C@@H](O[C@@H]2O[C@H](C)C[C@H](N(C)C)[C@H]2O)[C@](C)(O)C[C@@H](C)CN(C)[C@H](C)[C@@H](O)[C@]1(C)O`, the growth inhibition call is “inactive”.
As to `CC(C)(Sc1cc(C(C)(C)C)c(O)c(C(C)(C)C)c1)Sc1cc(C(C)(C)C)c(OC(=O)CCC(=O)O)c(C(C)(C)C)c1`, the growth inhibition call was “inactive”.
As for `NCC[C@H]1CC[C@@H](NC(=O)Nc2ccc(F)cc2)[C@@H](CO)O1`, the entry is “inactive”; as for `Cn1cnc(CCNC(=O)C[C@H]2CC[C@@H]3[C@H](COC[C@@H](O)CN3C(=O)Nc3ccc(C(F)(F)F)cc3)O2)c1`, “inactive”.
The result for `C[C@@H]1CN([C@H](C)CO)C(=O)c2cc(NC(=O)Nc3ccc(C(F)(F)F)cc3)ccc2O[C@@H]1CN(C)Cc1ccccc1` reads “inactive”; that for `Cc1onc(C(=O)O)c1[N+](=O)[O-]`, “inactive”; that for `CC(C)CC#Cc1ccc2c(c1)O[C@H](CN(C)C(=O)Cc1cccnc1)[C@@H](C)CN([C@H](C)CO)S2(=O)=O`, “inactive”.
The result for `C[C@@H]1CN([C@H](C)CO)S(=O)(=O)c2ccc(C#Cc3ccccc3)cc2O[C@H]1CN(C)C(=O)CN(C)C` reads “inactive”.
In the case of `C[C@H]1CN([C@@H](C)CO)C(=O)Cc2cc(NS(=O)(=O)c3ccc(F)cc3)ccc2O[C@@H]1CN(C)C(=O)Nc1cccc2ccccc12`, the growth inhibition call was “inactive”.
On to `C[C@@H]1CN([C@H](C)CO)C(=O)c2cc(NC(=O)C3CCCCC3)ccc2O[C@@H](C)CCCCO[C@@H]1CN(C)Cc1ccc2c(c1)OCO2`, for which the growth inhibition call was “inactive”.
The result for `CC(=O)Oc1ccccc1C(=O)Nc1ccccc1` reads “inactive”; that for `C[C@H](CO)N1C[C@H](C)[C@H](CN(C)S(=O)(=O)c2cn(C)cn2)Oc2ccc(NC(=O)NC3CCCCC3)cc2C1=O`, “inactive”; that for `CC(C)[C@@H](O)C[C@@H](C)O[C@@H]1O[C@H](CO[C@@H]2OC[C@](O)(CO)[C@H]2O)[C@@H](O)[C@H](O)[C@H]1O`, “inactive”.
As for `CC[C@H]1OC(=O)[C@H](C)[C@@H](O[C@H]2C[C@@](C)(OC)[C@@H](O)[C@H](C)O2)[C@H](C)[C@@H](O[C@@H]2O[C@H](C)C[C@H](N(C)C)[C@H]2O)[C@](C)(O)C[C@@H](C)[C@@H]2N[C@@H](COCCOC)O[C@H]([C@H]2C)[C@]1(C)O`, the entry is “active”.
